From PubChem BioAssay (EPA / NIEHS) come the findings set out here.

A short description of assay [1]: Tanguay_ZF_120hpf_ActivityScore_legacy: (Legacy) Oregon State University Tanguay Lab 120 Hour Post-fertilization zebrafish Assay Score for Activity (AID 2283742).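 On AC50: dechorionated Tropical 5D wild-type zebrafish embryos held singly per well.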 Summed up:
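Dechorionated 5D embryos, one per well, static exposure 6–120 hpf, 28C, sealed and dark; final DMSO 0.64% (vol/vol). Brightfield binary scoring of mortality plus 18 endpoints; gain-of-signal fit versus DMSO baseline.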

Assay [2] in a line: ArunA_CellTiter_hNC: Viability Assessment in the ArunA Biomedical's Oris Neural Crest (hNC) Cell Migration Assay (AID 2283752). Put shortly:
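Cytotoxicity endpoint run alongside the migration assay: neural crest cells on Matrigel, 60,000 per well, preincubated 16 h at 37C, treated 72 h; CellTiter Aqueous One signal loss relative to DMSO.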

Assay [3] can be described thus: ArunA_CellTiter_hNP: Viability Assessment in the ArunA Biomedical's Oris Neural Crest (hNC) Cell Migration Assay (AID 2283753). Put shortly:
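Viability read with CellTiter 96 Aqueous One after 72 h chemical exposure of human hNP1 neuroprogenitors, which were plated on Matrigel in LIF/bFGF medium 16 h beforehand. Endpoint fitted in positive direction relative to DMSO.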

The nature of assay [4]: ArunA_Migration_hNP: ArunA Biomedical's Oris Neuroprogenitor (hNP) Cell Migration Assay (AID 2283754). Summed up: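 Readout is calcein-AM fluorescence (ex494/em517) of cells migrating into the detection zone, relative to DMSO. hNP1 cells (H9-derived) grown on Matrigel behind stoppers 16 h, then stoppers pulled and chemical applied 72 h; cytochalasin D as control.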
The nature of assay [5]: ArunA_Migration_hNC: ArunA Biomedical's Oris Neural Crest (hNC) Cell Migration Assay (AID 2283755). Summed up:
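Calcein-AM fluorescence (ex494 nm/em 517 nm) in the stopper-defined detection zone quantifies migration of hNC cells after 72 h chemical exposure; 60,000 cells/well plated on Matrigel with LIF and bFGF, 16 h pre-incubation. DMSO baseline.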

Assay [6] in a line: ArunA_NOG_NucleusCount: ArunA Biomedical's Neurite Outgrowth (NOG) Assay for Nucleus Count (AID 2283756). Summed up: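 Viable neuron count, from Hoechst nuclei passing size and intensity gates, imaged at 20x on differentiated H9-derived human neurons. Exposure lasted 48 h from seeding; activity was scored relative to DMSO.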
The nature of assay [7]: ArunA_NOG_NeuriteLength: ArunA Biomedical's Neurite Outgrowth (NOG) Assay for Neurite Length (AID 2283757). Put shortly: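 Total neurite length per neuron, from traced βIII-tubulin-labelled processes longer than 10 um on viable Hoechst-gated cells, was scored as decrease from DMSO. Cells were hESC (H9)-derived neurons given 48 h chemical exposure immediately after seeding.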

Assay [8] can be described thus: ArunA_NOG_NeuritesPerNeuron: ArunA Biomedical's Neurite Outgrowth (NOG) Assay for Neurites Per Neuron (AID 2283758). Put shortly:
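Differentiated human H9-derived neurons exposed to chemicals for 48 h from seeding, then stained with Hoechst and βIII-tubulin/DyLight 488. Automated imaging counted neurites (processes >10 um) per valid neuron; loss of signal versus DMSO scored.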

Assay [9] in a line: ArunA_NOG_BranchPointsPerNeurite: ArunA Biomedical's Neurite Outgrowth (NOG) Assay for Branch Points Per Neurite (AID 2283759). Put shortly:
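Automated image analysis traced neurites (processes >10 um) from valid cell bodies after Hoechst and βIII-tubulin staining. hNN cells from H9 embryonic stem cells, 48 h exposure. Fitted bidirectionally against DMSO.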

Assay [10] in a line: ACEA_AR_agonist_AUC_viability: ACEA Biosciences xCELLigence Real-Time Cell Analysis on Androgen Receptor Agonism for Viability (AID 2283775).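 On AC50: viability read 80 hours after compound addition.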 Summed up: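 Viability endpoint from xCELLigence impedance in 22Rv1 prostate cells at 80 h. Eight-point series, 100 uM maximum final.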
The nature of assay [11]: ACEA_AR_antagonist_AUC_viability: ACEA Biosciences xCELLigence Real-Time Cell Analysis on Androgen Receptor Antagonism for Viability (AID 2283776).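 Further: 22Rv1 human prostate cancer cells growing on impedance electrode plates; area under impedance growth curve at 80 h after dosing as viability; hits lower the growth signal relative to DMSO meaning cytotoxicity.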 Put shortly:
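22Rv1 prostate cells, continuous dosing up to 100 uM final (0.5% DMSO max), duplicate plates. Growth measured by impedance; AUC at 80 h, loss of signal vs DMSO.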

The test system of assay [12] is Thyroperoxidase (TPO), gene 445522. Kind of assay: CCTE_Simmons_GUA_TPO: CCTE's Guaiacol Assay for Thyroperoxidase (TPO) Inhibition, Simmons Lab (AID 2283750). Put shortly: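 Porcine thyroid microsomes (25 ug) in 200mM potassium phosphate, preincubated 30 s at 37C with compound (8 concentrations, 5 nM–87.5 uM) and 35mM guaiacol; 1mM H2O2 starts reaction. Absorbance change at 450nm over first 80 s; loss of signal versus DMSO, three replicates.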

For assay [13], the target named is Luciferin 4-monooxygenase (Photinus pyralis) (UniProt P08659). Kind of assay: CCTE_Simmons_QuantiLum_inhib_2: CCTE's Firefly Luciferase Inhibition Assay, Simmons Lab (AID 2283767).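 On AC50: potency for inhibitors that lower luciferase luminescence relative to DMSO.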 Summed up:
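Eight-point titrations of each chemical, 5 nM–87.5 uM final in 0.5% DMSO, were run in three biological replicates against recombinant luciferase for 30 min at 37C. Bioluminescence signal loss, read on reagent injection, gave the inhibition endpoint.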

For assay [14], the target named is zebrafish Estrogen Receptor (ESR1), esr1 (gene 259252) (UniProt P57717). Kind of assay: ATG_zfER1_XSP1: Attagene TRANS-FACTORIAL Multi-Species (XSP1) HepG2 Assay for zebrafish Estrogen Receptor (ESR1) (AID 2283772). Summed up: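 Reporter mRNA induction, gauged via RT-PCR/capillary electrophoresis fluorescence relative to DMSO controls, in HepG2 cells transiently carrying GAL4-UAS reporter units; 24 h dosing.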

The test system of assay [15] is zebrafish Estrogen Receptor (ESR2B), gene 317733. Kind of assay: ATG_zfER2b_XSP1: Attagene TRANS-FACTORIAL Multi-Species (XSP1) HepG2 Assay for zebrafish Estrogen Receptor (ESR2B) (AID 2283773). Put shortly: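 Multiplexed TRANS format in transfected HepG2 liver cells, chimeric NR-Gal4 from zebrafish ESR2B. 24 h dosing; medium contains 3 nM 6-alpha-fluorotestosterone. mRNA induction by RT-PCR/CE, positive direction vs DMSO.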

Assay [16] has as its system frog Estrogen Receptor (ESR2), gene 100174814. Nature of the assay: ATG_frER2_XSP1: Attagene TRANS-FACTORIAL Multi-Species (XSP1) HepG2 Assay for frog Estrogen Receptor (ESR2) (AID 2283774). Summed up:
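HepG2, transient MRTU transfection (GAL4-UAS reporters, exogenous NR-Gal4 chimeras); 24 h compound exposure; 3 nM 6α-fluorotestosterone co-added; total RNA → RT-PCR → 6-FAM primer extension → HpaI → CE. Positive direction vs DMSO.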

The test system of assay [17] is frog Estrogen Receptor (ESR1), gene 398734. Kind of assay: ATG_frER1_XSP1: Attagene TRANS-FACTORIAL Multi-Species (XSP1) HepG2 Assay for frog Estrogen Receptor (ESR1) (AID 2283777). Summed up:
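Transient MRTU transfection, HepG2 (human liver); 24 h dosing, 3 nM 6α-fluorotestosterone co-added; RNA → RT-PCR → 6-FAM labeling → CE; upward activity vs DMSO.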

Assay [18] concerns the target chicken Estrogen Receptor (ESR1), ESR1 (gene 396099) (UniProt P06212). Nature of the assay: ATG_chERa_XSP1: Attagene TRANS-FACTORIAL Multi-Species (XSP1) HepG2 Assay for chicken Estrogen Receptor (ESR1) (AID 2283779). Summed up:
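Read-out: fluorescent reporter mRNA fragments resolved by capillary electrophoresis after RT-PCR and HpaI digestion. Transfected HepG2 cells carried chimeric NR-Gal4 constructs, were dosed 24 h with 3 nM 6-alpha-fluorotestosterone added, and activity was fitted upward relative to DMSO.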

The test system of assay [19] is turtle Estrogen Receptor (ESR1), gene 101933533. Kind of assay: ATG_trERa_XSP1: Attagene TRANS-FACTORIAL Multi-Species (XSP1) HepG2 Assay for turtle Estrogen Receptor (ESR1) (AID 2283781). Put shortly:
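Transfect HepG2 with reporter units → dose chemical 24 h (medium has 3 nM 6-alpha-fluorotestosterone) → isolate RNA, RT-PCR → FAM primer extension, HpaI digest → capillary electrophoresis; gain of signal vs DMSO.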

The subject of assay [20] is zebrafish Androgen Receptor (AR), gene 100005148. Kind of assay: ATG_zfAR_XSP1: Attagene TRANS-FACTORIAL Multi-Species (XSP1) HepG2 Assay for zebrafish Androgen Receptor (AR) (AID 2283771). Summed up:
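Gain-of-signal versus DMSO was measured as reporter transcripts quantified by RT-PCR, fluorescent labelling and capillary electrophoresis after 24 h chemical exposure. The cells were HepG2 expressing a chimeric zebrafish AR-GAL4, co-stimulated with 3 nM 6-alpha-fluorotestosterone.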

Each structure is given as a SMILES string. Several values for one entry are separate records, joined by “and”; a condition that tells them apart may be missing. Equal values may be shown once. Inconclusive results are not listed. A structure can be active in one record and inactive in another. Activity calls are given as the source filed them. How the source made its calls: active means hit-call score of the fitted dose curve at least 0.9, where 1 is the maximum; inconclusive means response in the unintended direction; inactive means score below 0.9.

Sequence of Luciferin 4-monooxygenase (Photinus pyralis) (P08659 whole entry, looked up): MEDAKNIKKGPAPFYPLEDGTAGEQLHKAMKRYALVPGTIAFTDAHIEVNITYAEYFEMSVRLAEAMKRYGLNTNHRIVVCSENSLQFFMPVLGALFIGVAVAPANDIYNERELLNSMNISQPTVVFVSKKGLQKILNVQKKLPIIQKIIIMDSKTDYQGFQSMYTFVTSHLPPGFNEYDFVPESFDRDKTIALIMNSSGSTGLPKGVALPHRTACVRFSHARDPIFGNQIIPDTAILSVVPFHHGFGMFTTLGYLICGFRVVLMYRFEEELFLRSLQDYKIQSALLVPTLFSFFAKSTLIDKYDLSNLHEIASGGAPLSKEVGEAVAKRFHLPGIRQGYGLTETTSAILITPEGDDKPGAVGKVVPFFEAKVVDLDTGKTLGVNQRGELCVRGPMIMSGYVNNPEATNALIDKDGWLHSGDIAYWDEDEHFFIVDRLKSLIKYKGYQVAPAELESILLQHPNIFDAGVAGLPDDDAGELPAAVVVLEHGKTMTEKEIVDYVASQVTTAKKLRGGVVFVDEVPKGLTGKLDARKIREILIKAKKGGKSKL
Sequence of zebrafish Estrogen Receptor (ESR1), esr1 (gene 259252) (P57717 whole entry, looked up, the tested form may be a part): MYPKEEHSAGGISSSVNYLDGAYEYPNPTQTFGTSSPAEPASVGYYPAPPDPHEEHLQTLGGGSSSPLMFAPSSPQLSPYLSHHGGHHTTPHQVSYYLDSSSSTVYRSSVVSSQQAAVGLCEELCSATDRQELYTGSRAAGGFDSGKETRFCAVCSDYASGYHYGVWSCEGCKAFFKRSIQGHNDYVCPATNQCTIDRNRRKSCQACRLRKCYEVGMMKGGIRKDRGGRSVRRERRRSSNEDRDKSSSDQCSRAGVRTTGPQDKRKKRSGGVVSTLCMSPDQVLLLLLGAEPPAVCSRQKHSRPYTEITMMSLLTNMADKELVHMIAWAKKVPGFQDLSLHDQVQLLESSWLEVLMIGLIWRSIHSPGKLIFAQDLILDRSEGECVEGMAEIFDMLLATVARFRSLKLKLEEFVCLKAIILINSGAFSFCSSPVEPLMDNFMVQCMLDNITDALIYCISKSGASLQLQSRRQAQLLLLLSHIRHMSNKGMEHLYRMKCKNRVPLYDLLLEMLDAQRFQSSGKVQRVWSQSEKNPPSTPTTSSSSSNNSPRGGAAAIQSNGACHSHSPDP
Sequence of chicken Estrogen Receptor (ESR1), ESR1 (gene 396099) (P06212 whole entry, looked up, the tested form may be a part): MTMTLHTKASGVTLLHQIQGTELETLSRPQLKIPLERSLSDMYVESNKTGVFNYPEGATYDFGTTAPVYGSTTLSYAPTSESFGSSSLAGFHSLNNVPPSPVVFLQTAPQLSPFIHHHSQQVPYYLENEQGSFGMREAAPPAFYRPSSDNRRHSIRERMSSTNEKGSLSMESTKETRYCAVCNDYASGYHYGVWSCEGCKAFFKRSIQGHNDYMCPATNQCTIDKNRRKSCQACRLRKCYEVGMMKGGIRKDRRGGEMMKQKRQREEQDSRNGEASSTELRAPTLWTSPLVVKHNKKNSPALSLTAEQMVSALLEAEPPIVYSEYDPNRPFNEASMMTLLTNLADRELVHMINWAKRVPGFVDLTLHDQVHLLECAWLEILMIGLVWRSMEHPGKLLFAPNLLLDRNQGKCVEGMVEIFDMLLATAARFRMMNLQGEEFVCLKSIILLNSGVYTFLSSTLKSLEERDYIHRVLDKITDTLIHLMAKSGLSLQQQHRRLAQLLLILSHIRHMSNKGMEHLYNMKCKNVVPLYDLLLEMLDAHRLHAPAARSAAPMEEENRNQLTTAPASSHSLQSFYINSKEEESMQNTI

With `Nc1nc(Cl)nc2c1ncn2[C@H]1C[C@H](O)[C@@H](CO)O1`, the result in assay [1] and in assay [2] was inactive. The AC50 in assay [2] was 0.354 µM (active); in assay [3], 0.345 µM (active); in assay [4], 289 nM (active) and 52.1 nM (active); in [5], 120 nM (active) and 32 nM (active); in [6] it was 1.81 µM (active); in assay [7], 1.74 µM (active). Besides, the AC50 in assay [8] was 1.58 µM (active); in assay [9], 3.41 µM (active); in assay [10], 1.98 µM (active); in assay [11], 1.45 µM (active).
`CC(C)NCC(O)c1ccc(O)c(O)c1` (configuration not stated): the result in [1] and in assay [13] was inactive. Moreover, the AC50 in assay [12] was 7.79 µM (active).
Consider `Oc1ccc(O)cc1`, for which the AC50 is 2.69 µM (active) in assay [1] and 50 µM (active) in assay [11]. The call in [13] was inactive.
Consider `Cc1occc(=O)c1O`, for which the compound was called inactive in assay [1], in assay [13] and in assay [11].
Take `CC(=O)OC1CC(C)OC(C)O1` (configuration not stated): in assay [1], the result was inactive.
For `Oc1ccccc1O`, the outcome in assay [1] and in assay [13] was inactive. The AC50 was 18 µM (active) in assay [10] and 28.9 µM (active) in [11].
Turning to `CN(C)CCCN1c2ccccc2Sc2ccc(Cl)cc21`, the AC50 in [1] is 33.7 µM (active); in assay [10] it was 22.2 µM (active).
Consider `Cc1cc(Cc2ccc(N)c(C)c2)ccc1N`, for which the call in [1], in assay [13], in [10] and in [11] was inactive.
Consider `CCCCCCCCCCCCCCOS(=O)(=O)O`, for which the AC50 is 32.8 µM (active) in [1], 68 µM (active) in assay [10] and 42.3 µM (active) in assay [11]. Also, the compound was called inactive in assay [13].
Take `CC(=O)O[C@]1(C(C)=O)CC[C@H]2[C@@H]3C=C(Cl)C4=CC(=O)[C@@H]5C[C@@H]5[C@]4(C)[C@H]3CC[C@@]21C`: in [1], the compound was called inactive. Further, the AC50 in [14] is 35.6 µM (active); in [15], 13.1 µM (active); in assay [16] it was 18 µM (active); in assay [10], 87.1 µM (active); in assay [11], 0.0607 µM (active); in assay [17] it was 4.61 µM (active). Moreover, the AC50 in assay [18] is 5.26 µM (active); in assay [19] it was 3.25 µM (active).
Turning to `OCC(O)CO`, in assay [1], the call was inactive.
With `C/C=C/c1ccc(OC)cc1`, the result in assay [1], in assay [13], in assay [10] and in [11] was inactive.
In the case of `CC(C)(C)c1ccccc1`, in assay [1], the AC50 was 24.6 µM (active).
Consider `O=Cc1ccccc1C=O`, for which the AC50 in assay [1] was 3.08 µM (active); in assay [13] it was 53.8 µM (active); in [10], 79.2 µM (active); in [11] it was 78.7 µM (active).
Turning to `Cc1cc(SC2=C(O)C[C@@](CCc3ccc(N)cc3)(C(C)C)OC2=O)c(C(C)(C)C)cc1CO`, the call in assay [1] and in assay [13] was inactive. Further, the results for the AC50 in assay [10] and in [11] were 50 µM (active) and 61.8 µM (active), respectively.
Regarding `CCN(CC)CCOc1ccc(C(=C(Cl)c2ccccc2)c2ccccc2)cc1`, the figures for the AC50 in assay [1], in assay [10] and in assay [11] were 37.8 µM (active), 13.1 µM (active) and 12.4 µM (active), respectively. Besides, the outcome in [20], in assay [14], in assay [15] and in [16] was inactive.
On to `CCCCOC(=O)CCCCC(=O)OCCCC`, for which the compound was classed as inactive in assay [1], in assay [10] and in assay [11].
Consider `O=C(NS(=O)(=O)/C=C/c1cccs1)c1ccc(F)cc1Br`, for which, in assay [1], the compound was called inactive. The AC50 in assay [10] is 3.38 µM (active); in assay [11], 3.42 µM (active).
